# This is a sample that favours compounds with a hit; in the whole collection about 1.1% have one here.
# USP2a block: inhibitors of human ubiquitin-specific protease USP2a; O75604; USP2 core, Ub-CHOP2 coupled fluorogenic reporter, 485/531; Potency, µM (highest dose often 38.3 µM), inactives show at the highest dose activity change, negative = inhibition, hits mostly inhibitors; actives 0.01% (n = 330,000);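 note: plate controls were DMSO wells for no effect and full inhibition by NEM control for full effect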
#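 USP2 core (10nM final) preincubated 30min RT with compound in 20mM Tris-HCl pH 8.0, 2mM CaCl2, 2mM beta-mercaptoethanol, 0.05% CHAPS; 25nM Ub-CHOP2 plus 25nM reporter substrate added, fluorescence (Ex485/Em531) read after 60min.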
# Eya2 phos inh: inhibitors of human Eya2 phosphatase activity | O00167 | recombinant Eya2, OMFP fluorescence dephosphorylation (OMFP is methylfluorescein phosphate) | Potency, µM (series often up to 76.9 µM), without a hit: at the top dose activity, negative = inhibition, usual class: inhibitors | actives 0.006% (n = 330,000) | AID 488837; note: % is set by controls: 0 for no effect and ±100 for the full control effect
#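 Eya2 protein (added as 0.2 uM solution) was preincubated with compound for 10 min at ambient temperature in 50 mM HEPES pH 7.5, 50 mM NaCl, 5 uM MgCl2, 0.05% BSA, 1 mM DTT. OMFP (added at 50 uM) then reacted 10 min; fluorescence read at 485/525 nm.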
# PTAP TSG101 blk: blocks PTAP/TSG101 interaction to inhibit HIV-1 budding. Q99816. Fluorescence polarization, FITC-PTAP peptide / Tsg101 binding. Potency, µM (titrated, usually from 115 µM), without a hit: at the highest dose activity change, negative = inhibition, usual class: inhibitors. 340,000 tested, under 10 active. AID 493005; active = well fitted inhibition curve with a large enough effect in the main read-out, with a control signal flat, not every such curve was filed as active; inconclusive = small, poorly fitted or top-dose-only effect, or effect the other way, or a change in a side signal; inactive = no such curve, though single readings can be large or run the other way; note: % of control where 0% means no effect
#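 Fluorescence polarization binding of Tsg101 binding domain (10 uM final) to FITC-labeled PTAP peptide (50 nM final) in HEPES pH 7.5 buffer with NaCl, Tween 20, EDTA, TCEP. Compounds added before peptide; binding 20 min at RT.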
# 12-LOX inh: ALOX12 (human) lipoxygenase inhibition. purified 12hLO, xylenol orange hydroperoxide absorbance. actives 1.1% (n = 580,000). P18054. Potency, µM (doses to about 108 µM), without a hit: top-dose activity change, negative = inhibition, usual class: inhibitors; note: % is set by controls: 0 for no effect and ±100 for the full control effect
# Target sequence (P18054 whole entry, looked up): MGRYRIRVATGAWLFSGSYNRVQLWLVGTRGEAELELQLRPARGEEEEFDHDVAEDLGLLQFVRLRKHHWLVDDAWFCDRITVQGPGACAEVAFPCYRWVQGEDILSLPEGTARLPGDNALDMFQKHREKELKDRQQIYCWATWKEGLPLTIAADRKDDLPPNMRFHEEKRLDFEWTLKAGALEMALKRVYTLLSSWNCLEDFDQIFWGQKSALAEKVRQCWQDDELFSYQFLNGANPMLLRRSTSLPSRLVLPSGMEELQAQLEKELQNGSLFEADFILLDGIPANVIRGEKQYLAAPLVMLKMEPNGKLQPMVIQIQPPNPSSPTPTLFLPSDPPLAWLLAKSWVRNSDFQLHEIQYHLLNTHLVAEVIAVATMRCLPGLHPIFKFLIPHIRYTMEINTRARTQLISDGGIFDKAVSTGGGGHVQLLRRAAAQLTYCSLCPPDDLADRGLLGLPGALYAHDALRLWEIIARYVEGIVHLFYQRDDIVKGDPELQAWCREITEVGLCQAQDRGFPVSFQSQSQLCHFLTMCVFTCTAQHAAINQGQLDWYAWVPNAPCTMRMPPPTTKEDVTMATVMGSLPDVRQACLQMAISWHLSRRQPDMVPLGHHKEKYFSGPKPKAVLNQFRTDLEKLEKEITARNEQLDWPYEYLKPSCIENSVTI
#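 Hydroperoxide product was detected by ferrous iron/xylenol orange as the 573 to 405 nm absorbance ratio. Arachidonic acid at 40 uM (final) was turned over for 30 min at room temperature by 150 nM human 12hLO, pH 7.0 Hepes buffer, after 15 min compound preincubation.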
# * = called active by the depositor; ? = inconclusive; . = no result shown; ! = not active in a repeat; [ ] = remark or other dose. Unless noted, calls come from the whole dose curve; as a rule, active = well fitted curve in the direction sought with a large enough effect; inconclusive = small, poorly fitted or top-dose-only effect, or another doubt; inactive = no such curve, though single readings can be large; an effect the other way counts as inactive or inconclusive. Potency is the fitted concentration of half-maximal effect.
SMILES,USP2a block,Eya2 phos inh,PTAP TSG101 blk,12-LOX inh
O=[S+]([O-])(c1cccs1)N1CC(N2CCc3ccccc32)C1,.,.,.,-3%[6.33 µM]
CCOc1ccc(C(=S)NC2CCCCC2)cc1OC,-1%,-3%,.,22µM*
CCCCn1c(O)c(C2=Nc3ccccc3SC(c3ccc(O)cc3)C2)c(=O)[nH]c1=O (stereo unspecified),.,.,.,28µM*
O=c1cc(CSc2nnnn2-c2ccccc2)[nH]n1-c1ccc(Cl)cc1,.,.,.,40µM*
CCOc1cc(/C=C/C(=O)c2ccc(Cl)cc2)cc(Cl)c1O,.,.,.,7.9µM*
COc1ccc(Nc2nc3ccccc3nc2NS(=O)(=O)c2ccc(C)cc2)cc1,.,.,.,1%
CC(Sc1ccc(Br)cc1)C(=O)NC(N)=O (stereo unspecified),.,.,.,-12%
Cc1ccc(NC(=S)NCCSc2ccc(Cl)cc2)cc1,-3%,7%,2%,40µM*
CCc1cc(Cn2nc(-c3ccccc3)cc2C(=O)NCc2cccs2)on1,-11%,-8%,-3%,8.9µM*
O=C1C=C(O)c2cccc(O)c2C1=O,?,9%,-2%,35µM*
Cc1ccc(S(=O)(=O)Nn2c(O)c(C=C3N=c4ccccc4=N3)sc2=S)cc1,-2%,-19%,-3%,35µM*
O=S(=O)(O)c1cc(O)c2ccc(Nc3ccccc3)cc2c1,.,.,-13%,18µM*
N#C/C(=N\Nc1ccc(Cl)cc1)C(=O)c1ccccc1,-2%,-7%,-7%,?
Cc1cccc(NC(=O)N2CCC3(C2)C(=O)N(C)c2ccccc23)c1 (stereo unspecified),.,.,.,42%
O=C(NCC(=O)N1CCCC1c1ccccc1)c1ccc(Cl)cc1 (stereo unspecified),.,.,.,-13%
COc1cccc(C2=Cc3ccc(F)cc3C(CC(C)=O)N2c2ccc(-c3cncnc3)cc2)c1 (stereo unspecified),.,.,.,32µM*
Cn1cc(-c2cccc(O)c2)c2nc(COc3ccc(Cl)cc3)cn2c1=O,.,.,.,-20%[176 µM]
O=C(NC1CCN(c2cc(-c3cccs3)[nH]n2)C1)c1cccc(Cl)c1 (stereo unspecified),.,.,.,48%
O=C(C1CCCC1)N1CC2(CCN(Cc3cccnc3)C2)Cc2ccccc21 (stereo unspecified),.,.,.,6%[6.33 µM]
COc1ccc(-c2nc3ccccc3c(=O)n2NC(=S)N(C)C)cc1,-1%,2%,-3%,35µM*
O=C(c1ccccc1)C(CN1CCCCC1)c1ccccc1 (stereo unspecified),.,.,-4%,45µM*
CCc1nc2c(c(-c3ccc(Cl)cc3)n1)CN(Cc1cccc(F)c1)CC2,.,.,.,-13%
CCNC(=O)O[C@@H]1CO[C@H]2[C@@H]1OC[C@@H]2NC(=S)Nc1ccc(N(C)C)cc1,.,.,.,112µM*
CCN1CC(c2nc3ccccc3n2Cc2cccc3ccccc23)CC1=O (stereo unspecified),.,.,.,44%
COC(=O)C(C)NC(=S)N1CCN(c2c(F)cc3c(=O)c(C(=O)O)cn(C4CC4)c3c2OC)CC1C (stereo unspecified),0%,23%,-3%,8.9µM*
SMILES,USP2a block,Eya2 phos inh,PTAP TSG101 blk,12-LOX inh
CC(=O)C1=C(c2ccccc2)NC(=S)NC1c1cc(Cl)c(OC(C)C)c(Cl)c1 (stereo unspecified),-10%,-3%,-3%,28µM*
CN1CCN(Cc2nc3ccccc3c(=O)n2Cc2nc(-c3ccc([N+](=O)[O-])cc3)cs2)CC1,-1%,-9%,-9%,45µM*
CCOC(=O)C1=CNS(=O)(=O)NC1c1ccc2ccccc2c1 (stereo unspecified),0%,3%,-5%,32µM*
Cc1cc(C2=NNC(=Nc3ccccc3)SC2)c(C)n1CC1CCCO1 (stereo unspecified),.,.,.,-21%
Cc1oc(C(O)c2ccccc2F)nc1C(=O)Nc1ccc2[nH]ccc2c1 (stereo unspecified),.,.,.,3%[176 µM]
Cc1ccc(C(=O)N2CCN(c3ncccn3)CC2)c(C)c1,0%,12%,0%,-11%
CCOc1ccc(N=C2NN=C(c3cc(C)n(CC4CCCO4)c3C)CS2)cc1 (stereo unspecified),2%,11%,-1%,40µM*
COc1ccc(-n2nnnc2C(C2CC2)N2CCN(C/C=C/c3ccccc3)CC2)cc1 (stereo unspecified),.,.,.,40µM*
O=C(CSc1oc(-c2ccco2)nc1S(=O)(=O)c1ccccc1)NCC1CCCO1 (stereo unspecified),4%,-18%,-2%,?
Cc1cc(=O)oc2cc(NC(=O)Cc3ccccc3F)ccc12,.,.,.,40µM*
O=C1OCC2(CCN(Cc3cccc(OC(F)(F)F)c3)C2)N1c1ccncc1 (stereo unspecified),.,.,.,-3%[176 µM]
COc1ccc(C(=O)N2CCC3(CC2)OC(=O)N(Cc2ccccc2F)C3(C)c2ccccc2)cc1 (stereo unspecified),.,.,.,-22%
CSc1ccccc1NC(=O)CN(C)Cc1c(O)ccc2ccccc12,2%,2%,-5%,5µM*
COc1ccc(C(=O)NC[C@H]2Cn3c(-c4ccc(Cl)cc4)cnc3CO2)cc1,.,.,.,50%[176 µM]
CC(C)NS(=O)(=O)c1ccc(C(=O)NCc2ccc(-c3nc4ccccc4s3)o2)cc1,.,.,.,25µM*
CN1CCN(c2ccc(-c3noc([C@@H]4CCCN4CCCc4ccccc4)n3)cn2)CC1,.,.,.,-14%[176 µM]
c1ccc(Nc2nc(NCC3CCCO3)c3ccccc3n2)cc1 (stereo unspecified),1%,-4%,-4%,45µM*
Cc1cccc(S(=O)(=O)C(C#N)c2nc3ccccc3nc2N2CCCC2)c1 (stereo unspecified),3%,4%,-5%,?
Cc1ccc(/C=C/C(=O)Nc2ccc(Oc3ccccc3)cc2)o1,2%,-16%,0%,16µM*
COc1ccc2c(CSc3nnnn3-c3ccccc3)cc(=O)oc2c1,.,.,.,-65%
CC(=O)Nc1ccc(Sc2ccccc2C(=O)Nc2ccc(F)cc2)cn1,14%,5%,0%,-18%
N#Cc1ccc(Sc2ccc(Oc3cccc(Sc4ccc(C#N)c(C#N)c4)c3)cc2)cc1C#N,.,.,.,-1%
CC(=O)Nc1ccc(-c2ccc(=O)n3c2[C@@H]2C[C@@H](CN(S(=O)(=O)c4ccc(Cl)cc4)C2)C3)cc1,.,.,.,44%
O=S(=O)(O)c1ccc(O)c2cc(Nc3ccccc3)ccc12,.,.,-14%,32µM*
N#CCCn1cc(-c2csc(NC3CC3)n2)c2ccccc21,.,.,.,14µM*
SMILES,USP2a block,Eya2 phos inh,PTAP TSG101 blk,12-LOX inh
Fc1ccc(-c2cn3cc(Cc4ccccc4)sc3n2)cc1,.,.,.,-6%
CCOc1ccc(C(C)NC(=O)Cc2nc(-c3cccs3)oc2C)cc1OCC (stereo unspecified),.,.,.,18%
CCN(CC)c1ccc(C=Nc2ccc(Nc3ccccc3)cc2)cc1,.,.,.,20µM*
O=C(Cn1cc(S(=O)(=O)Cc2ccccc2F)c2ccccc21)Nc1ccc(F)c(Cl)c1,.,.,.,-37%
COc1ccc2c(c1)C(n1c(C)ccc1C)C(=O)N2Cc1ccc(C(F)(F)F)cc1 (stereo unspecified),.,.,.,13µM*
CCCCOc1ccc(CNC(=S)N/N=C/c2ccc(OC)c(OC)c2)cc1,-19%,-2%,-6%,28µM*
CCSc1oc(-c2ccc(F)cc2)nc1S(=O)(=O)c1ccc(C)cc1,.,.,.,40µM*!
O=C(O)c1cc2ccccc2c2c1C(=O)c1ccccc1-2,.,.,.,-4%
CNc1oc(-c2ccccc2OC)nc1S(=O)(=O)c1ccc2c(c1)OCCO2,.,.,.,12%

# Assay outcomes deposited in PubChem by National Center for Advancing Translational Sciences (NCATS).
